Assay [1] deals with Rho-associated protein kinase 2 (Homo sapiens) (UniProt O75116). The following applies: at 1 µM.
For assay [2] the target is unchanged. The following applies: at 10 µM.
Assay [3] deals with Proto-oncogene tyrosine-protein kinase receptor Ret (Homo sapiens) (UniProt P07949). To be noted: at 1 µM.
Assay [4] has the same target. To be noted: at 10 µM.
Assay [5] addresses Macrophage-stimulating protein receptor (Homo sapiens) (UniProt Q04912). To be noted: at 1 µM.
The target is the same in assay [6]. The following applies: at 10 µM.
For assay [7], the target named is Proto-oncogene tyrosine-protein kinase ROS (Homo sapiens) (UniProt P08922). The following applies: at 1 µM.
Assay [8] shares this target. The following applies: at 10 µM.
For assay [9], the target named is T1, Tyrosine-protein kinase receptor TYRO3 (Homo sapiens) (UniProt Q06418).
T1 sequence (whole entry): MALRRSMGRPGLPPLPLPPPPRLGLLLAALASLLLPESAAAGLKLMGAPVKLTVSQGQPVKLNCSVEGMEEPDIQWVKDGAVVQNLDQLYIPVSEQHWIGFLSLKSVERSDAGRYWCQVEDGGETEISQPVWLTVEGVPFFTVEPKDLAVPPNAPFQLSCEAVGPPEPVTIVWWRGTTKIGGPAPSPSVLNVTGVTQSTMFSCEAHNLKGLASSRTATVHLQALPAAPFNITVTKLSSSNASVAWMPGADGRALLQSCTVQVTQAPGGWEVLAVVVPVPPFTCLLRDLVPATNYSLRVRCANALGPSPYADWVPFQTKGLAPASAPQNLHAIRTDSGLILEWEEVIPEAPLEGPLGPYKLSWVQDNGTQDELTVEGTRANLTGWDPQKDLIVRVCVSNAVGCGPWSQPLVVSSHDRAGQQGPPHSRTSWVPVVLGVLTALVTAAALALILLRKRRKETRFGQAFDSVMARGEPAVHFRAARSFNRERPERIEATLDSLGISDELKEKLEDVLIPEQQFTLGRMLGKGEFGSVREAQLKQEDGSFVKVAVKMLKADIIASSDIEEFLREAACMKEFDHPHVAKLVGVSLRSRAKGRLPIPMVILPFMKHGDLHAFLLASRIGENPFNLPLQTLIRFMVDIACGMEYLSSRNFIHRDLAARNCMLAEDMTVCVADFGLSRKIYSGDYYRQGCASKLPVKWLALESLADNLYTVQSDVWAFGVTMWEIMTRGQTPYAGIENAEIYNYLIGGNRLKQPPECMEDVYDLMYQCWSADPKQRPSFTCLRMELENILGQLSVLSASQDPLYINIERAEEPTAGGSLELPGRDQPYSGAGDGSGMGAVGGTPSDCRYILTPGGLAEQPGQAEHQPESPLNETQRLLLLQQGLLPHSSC
To be noted: at 1 µM.

Assay [10] has as its target T1, Tyrosine-protein kinase receptor TYRO3 (Homo sapiens). The following applies: at 10 µM.

This passage reports residual activity results from ChEMBL document CHEMBL2218924, “A broad activity screen in support of a chemogenomic map for kinase signalling research and drug discovery” (Biochem J, 2013).

Macrophage-stimulating protein receptor (Homo sapiens), sequence (Q04912 25-304 limits assumed): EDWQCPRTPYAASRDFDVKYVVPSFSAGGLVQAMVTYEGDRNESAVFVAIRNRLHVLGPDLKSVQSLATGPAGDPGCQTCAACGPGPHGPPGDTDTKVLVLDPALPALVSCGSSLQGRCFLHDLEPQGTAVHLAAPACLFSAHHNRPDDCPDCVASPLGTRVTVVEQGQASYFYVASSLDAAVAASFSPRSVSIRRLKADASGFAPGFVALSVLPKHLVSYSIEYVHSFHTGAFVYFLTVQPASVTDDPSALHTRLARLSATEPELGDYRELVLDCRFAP
Macrophage-stimulating protein receptor (Homo sapiens), sequence (Q04912 310-1400 limits assumed): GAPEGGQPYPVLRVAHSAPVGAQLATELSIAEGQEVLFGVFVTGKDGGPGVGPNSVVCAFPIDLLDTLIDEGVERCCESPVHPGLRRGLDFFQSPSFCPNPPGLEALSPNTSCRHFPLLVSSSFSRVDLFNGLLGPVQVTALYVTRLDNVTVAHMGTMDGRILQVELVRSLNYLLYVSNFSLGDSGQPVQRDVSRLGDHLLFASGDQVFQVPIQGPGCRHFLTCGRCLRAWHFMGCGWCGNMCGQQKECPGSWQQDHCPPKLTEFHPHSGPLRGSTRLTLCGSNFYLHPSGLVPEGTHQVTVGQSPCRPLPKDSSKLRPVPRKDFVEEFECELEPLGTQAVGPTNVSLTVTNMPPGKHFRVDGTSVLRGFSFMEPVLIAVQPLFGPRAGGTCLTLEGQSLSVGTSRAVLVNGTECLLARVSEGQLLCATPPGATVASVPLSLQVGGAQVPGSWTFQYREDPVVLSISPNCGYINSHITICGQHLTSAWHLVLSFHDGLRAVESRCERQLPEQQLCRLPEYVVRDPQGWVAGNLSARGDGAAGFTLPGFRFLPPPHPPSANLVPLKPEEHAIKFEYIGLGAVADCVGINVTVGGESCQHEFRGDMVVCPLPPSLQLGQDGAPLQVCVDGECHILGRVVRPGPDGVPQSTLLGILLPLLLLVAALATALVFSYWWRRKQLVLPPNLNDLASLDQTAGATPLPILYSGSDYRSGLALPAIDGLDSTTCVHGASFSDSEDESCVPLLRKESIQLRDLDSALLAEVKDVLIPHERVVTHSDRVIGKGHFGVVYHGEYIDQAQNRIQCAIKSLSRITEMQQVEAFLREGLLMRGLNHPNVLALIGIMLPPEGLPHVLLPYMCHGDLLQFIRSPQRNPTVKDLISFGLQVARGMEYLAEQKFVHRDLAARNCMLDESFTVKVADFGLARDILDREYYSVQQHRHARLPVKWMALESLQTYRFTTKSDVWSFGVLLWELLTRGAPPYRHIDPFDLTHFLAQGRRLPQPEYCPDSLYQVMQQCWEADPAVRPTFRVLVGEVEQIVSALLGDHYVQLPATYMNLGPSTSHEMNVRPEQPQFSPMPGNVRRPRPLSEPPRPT
Rho-associated protein kinase 2 (Homo sapiens), sequence (O75116 whole entry, looked up): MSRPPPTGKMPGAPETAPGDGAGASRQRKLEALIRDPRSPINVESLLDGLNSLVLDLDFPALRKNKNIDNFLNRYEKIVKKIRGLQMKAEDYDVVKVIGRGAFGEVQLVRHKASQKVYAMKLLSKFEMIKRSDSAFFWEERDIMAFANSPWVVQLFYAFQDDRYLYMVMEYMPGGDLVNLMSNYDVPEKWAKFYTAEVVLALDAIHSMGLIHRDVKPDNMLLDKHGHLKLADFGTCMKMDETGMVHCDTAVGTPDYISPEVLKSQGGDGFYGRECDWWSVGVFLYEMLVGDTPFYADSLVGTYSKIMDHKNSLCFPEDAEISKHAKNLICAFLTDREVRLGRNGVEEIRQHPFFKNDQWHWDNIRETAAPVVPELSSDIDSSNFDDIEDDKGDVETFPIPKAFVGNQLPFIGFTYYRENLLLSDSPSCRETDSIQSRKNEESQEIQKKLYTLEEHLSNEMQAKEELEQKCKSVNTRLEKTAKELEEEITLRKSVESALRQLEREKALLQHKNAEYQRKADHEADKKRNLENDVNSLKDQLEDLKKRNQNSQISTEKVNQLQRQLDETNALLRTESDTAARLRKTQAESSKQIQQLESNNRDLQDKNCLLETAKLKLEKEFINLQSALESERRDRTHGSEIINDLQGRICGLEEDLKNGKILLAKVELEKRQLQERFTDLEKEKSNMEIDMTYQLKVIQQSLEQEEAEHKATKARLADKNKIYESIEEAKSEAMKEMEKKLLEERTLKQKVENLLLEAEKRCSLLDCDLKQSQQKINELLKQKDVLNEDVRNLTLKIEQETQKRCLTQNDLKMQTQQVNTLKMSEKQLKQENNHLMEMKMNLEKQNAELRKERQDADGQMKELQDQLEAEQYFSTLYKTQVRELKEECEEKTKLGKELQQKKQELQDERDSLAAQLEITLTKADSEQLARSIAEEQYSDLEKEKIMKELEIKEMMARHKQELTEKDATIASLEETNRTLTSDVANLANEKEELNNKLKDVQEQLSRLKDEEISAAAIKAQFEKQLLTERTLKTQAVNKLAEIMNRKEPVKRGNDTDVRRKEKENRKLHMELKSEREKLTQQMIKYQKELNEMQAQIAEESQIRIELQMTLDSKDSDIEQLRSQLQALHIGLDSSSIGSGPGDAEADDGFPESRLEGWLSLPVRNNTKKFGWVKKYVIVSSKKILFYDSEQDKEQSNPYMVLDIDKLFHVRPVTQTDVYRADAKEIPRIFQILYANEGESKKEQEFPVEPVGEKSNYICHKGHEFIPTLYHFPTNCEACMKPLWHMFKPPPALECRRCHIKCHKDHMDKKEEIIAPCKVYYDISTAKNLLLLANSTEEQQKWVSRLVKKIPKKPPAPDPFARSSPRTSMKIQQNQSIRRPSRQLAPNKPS
Proto-oncogene tyrosine-protein kinase ROS (Homo sapiens), sequence (P08922 whole entry): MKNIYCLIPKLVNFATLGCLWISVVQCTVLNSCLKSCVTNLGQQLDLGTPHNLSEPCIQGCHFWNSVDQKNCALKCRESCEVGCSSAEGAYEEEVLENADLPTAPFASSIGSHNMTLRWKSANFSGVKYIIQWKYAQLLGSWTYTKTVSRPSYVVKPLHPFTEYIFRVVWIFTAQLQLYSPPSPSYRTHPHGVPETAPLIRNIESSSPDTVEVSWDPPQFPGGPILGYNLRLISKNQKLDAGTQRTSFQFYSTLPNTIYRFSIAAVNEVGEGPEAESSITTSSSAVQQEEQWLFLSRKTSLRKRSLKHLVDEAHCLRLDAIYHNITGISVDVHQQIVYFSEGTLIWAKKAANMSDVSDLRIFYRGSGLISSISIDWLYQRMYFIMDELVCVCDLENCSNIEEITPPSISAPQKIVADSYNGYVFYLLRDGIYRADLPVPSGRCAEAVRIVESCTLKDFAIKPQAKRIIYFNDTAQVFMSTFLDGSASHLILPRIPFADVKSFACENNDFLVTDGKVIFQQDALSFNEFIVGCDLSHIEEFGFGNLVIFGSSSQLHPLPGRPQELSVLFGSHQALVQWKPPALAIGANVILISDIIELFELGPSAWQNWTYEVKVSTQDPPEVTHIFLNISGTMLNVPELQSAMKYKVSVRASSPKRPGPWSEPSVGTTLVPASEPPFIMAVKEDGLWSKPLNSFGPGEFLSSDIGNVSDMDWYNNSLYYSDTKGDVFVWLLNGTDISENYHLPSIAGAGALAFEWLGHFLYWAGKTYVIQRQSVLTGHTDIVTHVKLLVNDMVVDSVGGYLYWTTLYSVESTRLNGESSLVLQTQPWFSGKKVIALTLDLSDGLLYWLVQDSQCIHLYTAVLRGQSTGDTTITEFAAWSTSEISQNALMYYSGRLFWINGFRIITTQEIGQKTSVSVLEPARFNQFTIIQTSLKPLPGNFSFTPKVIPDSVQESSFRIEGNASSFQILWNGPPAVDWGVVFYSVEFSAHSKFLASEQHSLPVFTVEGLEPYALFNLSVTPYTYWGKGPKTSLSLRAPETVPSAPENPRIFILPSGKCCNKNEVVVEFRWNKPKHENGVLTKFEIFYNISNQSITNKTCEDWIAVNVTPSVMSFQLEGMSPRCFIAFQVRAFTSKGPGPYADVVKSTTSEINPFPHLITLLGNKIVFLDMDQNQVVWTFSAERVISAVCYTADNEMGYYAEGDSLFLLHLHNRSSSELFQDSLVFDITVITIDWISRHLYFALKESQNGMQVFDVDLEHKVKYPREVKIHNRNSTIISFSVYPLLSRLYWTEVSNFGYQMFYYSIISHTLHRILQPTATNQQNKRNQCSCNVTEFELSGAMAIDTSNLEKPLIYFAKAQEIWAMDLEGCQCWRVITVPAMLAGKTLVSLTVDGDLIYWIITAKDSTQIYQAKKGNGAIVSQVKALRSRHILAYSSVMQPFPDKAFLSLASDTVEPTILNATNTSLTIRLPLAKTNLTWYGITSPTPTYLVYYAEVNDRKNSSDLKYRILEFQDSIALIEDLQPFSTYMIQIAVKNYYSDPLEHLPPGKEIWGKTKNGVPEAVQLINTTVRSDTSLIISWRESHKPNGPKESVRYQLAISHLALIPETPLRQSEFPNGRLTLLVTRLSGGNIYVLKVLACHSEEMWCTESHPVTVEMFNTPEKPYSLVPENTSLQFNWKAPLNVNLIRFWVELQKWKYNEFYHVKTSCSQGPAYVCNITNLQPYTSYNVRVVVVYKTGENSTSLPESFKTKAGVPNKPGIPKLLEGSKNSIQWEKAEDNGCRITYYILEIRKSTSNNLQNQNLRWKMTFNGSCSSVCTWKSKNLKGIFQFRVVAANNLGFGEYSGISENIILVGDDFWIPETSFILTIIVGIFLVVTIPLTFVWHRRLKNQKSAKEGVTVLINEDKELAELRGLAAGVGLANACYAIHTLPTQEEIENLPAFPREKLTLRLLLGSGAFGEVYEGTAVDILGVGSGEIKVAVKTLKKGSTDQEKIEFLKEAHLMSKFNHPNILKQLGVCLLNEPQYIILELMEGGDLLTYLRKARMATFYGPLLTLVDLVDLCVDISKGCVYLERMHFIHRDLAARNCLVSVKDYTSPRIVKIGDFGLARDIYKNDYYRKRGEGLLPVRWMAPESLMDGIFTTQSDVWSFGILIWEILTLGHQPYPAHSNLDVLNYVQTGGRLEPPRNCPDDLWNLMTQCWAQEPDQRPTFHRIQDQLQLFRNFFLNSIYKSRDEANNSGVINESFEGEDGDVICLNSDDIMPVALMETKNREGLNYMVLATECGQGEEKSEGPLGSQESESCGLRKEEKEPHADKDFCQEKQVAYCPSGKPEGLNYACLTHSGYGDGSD

On to `CC[n+]1c(/C=C/N(C)c2ccccc2)n(-c2ccccc2)c2ccc(-c3nc4ccccc4s3)cc21`, for which the residual activity in [1] stood at 103%; in [2] it was 93%; in [3], 96%; in [4] it was 100%; in assay [5], 97%; in assay [6] it was 57%. Moreover, the residual activity came to 105% in assay [7], 102% in assay [8], 99% in assay [9] and 72% in assay [10].
As to `Nc1nc(Nc2ccc(S(N)(=O)=O)cc2)nn1C(=S)Nc1c(F)cccc1F`, the residual activity in [1] is 0%; in [2], 1%; in assay [3] it was 2%; in assay [4] it was -1%; in [5], 7%; in assay [6], 2%. For the same compound, the residual activity in assay [7] was 70%; in assay [8], 16%; in assay [9] it was 14%; in [10], -1%.
Turning to `Cc1ccc(S(=O)(=O)/C=C/C#N)cc1`, the residual activity in [1] came to 89%; in [2], 93%; in assay [3] it was 115%; in [4], 90%; in [5], 80%; in [6] it was 91%. Further, the residual activity in assay [7] worked out at 104%; in assay [8], 92%; in assay [9], 107%; in [10], 99%.
`Cc1nc(-c2ccccc2)c(-c2ccncc2)o1`: the residual activity in [1] was 106%; in assay [2] it was 76%; in assay [3], 11%; in assay [4], 7%; in assay [5] it was 87%; in assay [6], 96%. Also, the residual activity in assay [7] came to 98%; in assay [8], 97%; in assay [9] it was 98%; in assay [10] it was 121%.
Consider `Cc1ccc(NC2=CC(=O)c3sc(C)nc3C2=O)cc1`, for which the residual activity in assay [1] was determined as 87%; in assay [2], 90%; in assay [3], 109%; in assay [4], 97%; in assay [5] it was 79%; in [6], 81%. In addition, the residual activity in assay [7] is 101%; in assay [8], 88%; in assay [9] it was 98%; in assay [10], 101%.
For `O=c1cc(-c2cccc3c2Sc2ccccc2S3)oc(N2CCOCC2)c1`, the residual activity turned out to be 102% in assay [1]; 101% in assay [2]; 102% in assay [3]; 83% in assay [4]; 90% in assay [5]; 104% in assay [6]. For the same compound, the residual activity worked out at 109% in assay [7], 96% in assay [8], 93% in [9] and 103% in assay [10].
On to `Cc1cc2ncc(-c3ccccc3)nc2cc1C`, for which the residual activity is 100% in [1]; 94% in assay [2]; 96% in assay [3]; 104% in [4]; 92% in assay [5]; 79% in assay [6]. Also, the results for the residual activity in assay [7] and in [8] were 101% and 100%, respectively.
Take `O=C1NC(=O)c2c1c1c3ccccc3[nH]c1c1[nH]c3cc(Br)ccc3c21`: the residual activity in assay [1] was 93%; in assay [2], 89%; in assay [3] it was 91%; in assay [4], 77%; in assay [5], 79%; in assay [6], 83%. In addition, the residual activity was determined as 102% in [7], 96% in [8], 110% in assay [9] and 98% in [10].
`Cn1cnc2cc3c(Nc4cccc(Br)c4)ncnc3cc21`: the residual activity in assay [1] was determined as 93%; in assay [2], 81%; in [3], 66%; in [4], 65%; in [5], 88%; in assay [6] it was 64%. The residual activity in assay [7] came out at 91%; in assay [8], 98%; in assay [9], 59%; in assay [10] it was 53%.
In the case of `CCC(=O)Nc1ccc2ncnc(Nc3cccc(Br)c3)c2c1`, the residual activity stood at 89% in [1]; 88% in assay [2]; 86% in [3]; 103% in assay [4]; 90% in assay [5]; 70% in [6]. In addition, the residual activity in assay [7] is 92%; in assay [8], 98%; in [9], 90%; in assay [10] it was 93%.
On to `COc1ccc(OC)c2c(=S)c3ccccc3[nH]c12`, for which the residual activity is 86% in [1]; 95% in assay [2]; 110% in [3]; 96% in assay [4]; 69% in assay [5]; 82% in assay [6]. In addition, the residual activity in assay [7] turned out to be 99%; in assay [8], 92%; in assay [9], 108%; in assay [10], 93%.
Take `COc1ccc(CNc2nc(N(CCO)CCO)nc3c2ncn3C(C)C)cc1`: the residual activity in assay [1] stood at 91%; in assay [2], 96%; in [3], 108%; in assay [4], 97%; in assay [5] it was 76%; in assay [6] it was 85%. Also, the residual activity in assay [7] is 96%; in assay [8], 85%; in assay [9], 116%; in assay [10], 97%.
For `COc1cc2ncnc(Nc3ccc(O)c(Br)c3)c2cc1OC`, the residual activity in [1] came to 39%; in assay [2], 40%; in assay [3], 23%; in assay [4] it was 1%; in assay [5] it was 90%; in [6] it was 50%. Also, the residual activity in assay [7] is 88%; in assay [8], 84%; in [9], 38%; in assay [10], 4%.
For `O=c1c2ccccc2[nH]c(=S)n1CCN1CCC(=C(c2ccc(F)cc2)c2ccc(F)cc2)CC1`, the residual activity in [1] is 109%; in assay [2], 86%; in assay [3], 104%; in assay [4] it was 108%; in [5], 72%; in assay [6] it was 78%. Also, the residual activity came to 98% in assay [7], 99% in assay [8], 82% in assay [9] and 102% in [10].
Take `O=[N+]([O-])c1ccc(-c2nc(-c3ccc(F)cc3)c(-c3ccncc3)[nH]2)cc1`: the residual activity stood at 87% in assay [1]; 94% in [2]; 78% in [3]; 73% in assay [4]; 90% in assay [5]; 90% in [6]. Also, the residual activity in [7] was found to be 104%; in assay [8], 91%; in [9], 86%; in assay [10], 111%.
With `O=C1c2ccccc2-[n+]2ccc3c([nH]c4ccccc43)c21`, the residual activity is 89% in assay [1]; 86% in [2]; 89% in assay [3]; 75% in assay [4]; 77% in [5]; 70% in assay [6]. The residual activity in assay [7] was 89%; in assay [8], 88%; in assay [9] it was 104%; in assay [10], 107%.
Take `Nc1ccc2ncnc(NCCc3ccc(Oc4ccccc4)cc3)c2c1`: the residual activity stood at 110% in assay [1]; 94% in [2]; 76% in assay [3]; 55% in assay [4]; 82% in assay [5]; 70% in [6]. Besides, the residual activity in assay [7] stood at 107%; in [8] it was 100%; in assay [9], 113%; in assay [10], 100%.
